In PubChem BioAssay (Tox21):
Calls of active or inactive are those of the source. The call rests on the fitted dose curve; in most records, active means well fitted curve in the direction sought with a large enough effect in the repeat runs; inconclusive means weak or mixed curves; inactive means flat fitted curve, though single readings scatter.

Test: qHTS assay to test for compound auto fluorescence at 535 nm (green) in HEK293 cell free culture (AID 720682)
Details: cell-free medium, green autofluorescence 485/535 nm, hits give high values; series mostly up to 91.3 µM; activity change: at the top concentration
Text: U.S. Tox21 Program National Center for Advancing Translational Sciences [NCATS] NIH Chemical Genomics Center [NCGC] U.S. Environmental Protection Agency [EPA] National Institutes of Environmental Health Sciences [NIEHS] National Toxicology Program [NTP] U.S. Food and Drug Administration [FDA] Tox21 Assay Overview: Compound auto fluorescence often interferes with screening of the compound library against various biological targets and signaling pathways. Some of these compounds may have fluorophoric properties. Such properties may interfere with the assay outputs resulting in false positives and/or negatives. To decrease such complications and ensure the compound activities are relevant in terms of biological response, the Tox21 10K compound library was screened for auto fluorescence. From the fluorophores used as reporter signals in our screening assays, the auto fluorescence equivalencies of compounds against three fluorophores have been evaluated: Triamterene, Fluorescein and Rose Bengal sodium for blue, green and red fluorescence, respectively. The fluorescence intensities were measured using Excitation/Emission wavelengths at 405/460nm, 485/535nm and 540/590nm for blue, green and red labels, respectively. This assay includes the green fluorescence data.
Tox21 Assay Protocol Summary: 5 uL of culture medium (DMEM containing 10% FBS) per well was dispensed into black wall/clear bottom 1536-well plates using a Multidrop Combi Dispenser (ThermoFisher Scientific, Waltham, MA). After 23 nL compound or DMSO vehicle was transferred into assay plate by a pintool work station (Kalypsys, San Diego, CA), fluorescence intensities in the assay plates were measured by an Envision (PerkinElmer, Shelton, CT) plate reader using three labels for measuring blue, green and red fluorescence at […] 460, 535 and 590nm respectively.
On the % scale 0 is the no-effect control and ±100 the full control effect.

Compound | activity change | outcome
Nc1ccc(N)c2c1C(=O)c1ccccc1C2=O | -0.669% (inactive) | 
CC(C)(COC(=O)c1ccccc1)COC(=O)c1ccccc1 | -0.0108% (inactive) | 
OC(C#CCN1CCCC1)(c1ccccc1)c1ccccc1 | 0.0685% [at 46 µM] (inactive) | 
CCCCCCCC/C=C\CCCCCCCC(=O)OCC | -0.0204% (inactive) | 
CCC(=O)O[C@]1(C(=O)CCl)[C@@H](C)C[C@H]2[C@@H]3CCC4=CC(=O)C=C[C@]4(C)[C@@]3(F)[C@@H](O)C[C@@]21C | -0.0135% [at 46 µM] (inactive) | 
Cc1cccc(Nc2ccccc2)c1 | 0.0081% (inactive) | 
Cc1oc(-c2ccccc2)nc1CCOc1cccc2c1ccn2CCC(=O)O | -0.0744% (inactive) | 
C[N+](C)(C)CCOC(=O)CCC(=O)OCC[N+](C)(C)C | -0.0215% [at 46 µM] (inactive) | 
O=C(O)C(S)C(S)C(=O)O (stereo not given) | -0.0082% [at 46 µM] (inactive) | 
O=P(O)(OCc1ccccc1)OCc1ccccc1 | -0.04% (inactive) | 
CCOCC(O)COc1ccc(NC(=O)CC[S+](C)C)cc1 (stereo not given) | 0.0278% [at 46 µM] (inactive) | 
O=C(OCCc1ccccc1)c1ccccc1 | 0.0151% (inactive) | 
CC(C)(C)OCC1CO1 (stereo not given) | -0.0185% [at 95.7 µM] (inactive) | 
CCCCCCCCCCCCN1CCCCCC1=O | 0.0844% (inactive) | 
C=C(C)C(=O)OCCOCC | 0.0566% (inactive) | 
c1ccc(CNCCNCc2ccccc2)cc1 | -0.0817% [at 46 µM] (inactive) | 
CCOC(=O)Cc1cccc2ccccc12 | 0.122% (inactive) | 
Clc1ccc2c(c1)CCc1cccnc1C2=C1CCNCC1 | 0.0656% [at 46 µM] (inactive) | 
CN(Cc1ccc(C(C)(C)C)cc1)Cc1cccc2ccccc12 |  | inactive
Nc1ncn([C@H]2C[C@H](O)[C@@H](CO)O2)c(=O)n1 | 0.059% [at 46 µM] (inactive) | 

Compound | activity change | outcome
CO[C@@H]1[C@H](OC(=O)/C=C/C=C/C=C/C=C/C(=O)O)CC[C@]2(CO2)[C@H]1[C@@]1(C)O[C@@H]1CC=C(C)C |  | inactive
COc1cc2c(cc1OC)C(C(C(=O)N(CCc1ccc(OC)c(OC)c1OC)CCc1ccc(OC)c(OC)c1OC)c1ccccc1)=NCC2 (stereo not given) | 0.0595% [at 46 µM] (inactive) | 
CCC(C)(C)CC | -0.0289% [at 95.7 µM] (inactive) | 
O=C1CCCCCCCCCCCC(=O)OCCO1 | 0.0168% (inactive) | 
CC(=O)[O][Al] | -0.0266% [at 95.7 µM] (inactive) | 
OCCN1CCN(CCCN2c3ccccc3C=Cc3ccccc32)CC1 |  | inactive
CCCCCCCCCCCC(=O)OC[C@@H](O)[C@H]1OC[C@H](OCCO)[C@H]1OCCO | -0.0177% (inactive) | 
CC(C)(O)c1ccc(CNC(=O)c2cccnc2Oc2ccc(F)cc2)cc1 | -0.0717% (inactive) | 
CC(=O)c1cccc([N+](=O)[O-])c1 | 0.0958% (inactive) | 
O=C(Cl)c1cc(C(=O)Cl)cc(C(=O)Cl)c1 | -0.124% (inactive) | 
O=S(c1cc(Cl)cc(Cl)c1O)c1cc(Cl)cc(Cl)c1O | 0.0349% [at 46 µM] (inactive) | 
CCCCCCCCCc1ccc(OCCOCCO)cc1 |  | inactive
O=C1OC(=O)C2C3C=CC(C3)C12 (stereo not given) | -0.135% (inactive) | 
NC(=O)C(c1ccccc1)(c1ccccc1)[C@@H]1CCN(CCc2ccc3c(c2)CCO3)C1 | 0.0011% [at 46 µM] (inactive) | 
Cc1cccc(C)c1OCC(=O)N[C@@H](Cc1ccccc1)[C@@H](O)C[C@H](Cc1ccccc1)NC(=O)[C@H](C(C)C)N1CCCNC1=O | 0.109% [at 46 µM] (inactive) | 
Nc1ccccc1S(=O)(=O)c1ccccc1 | -0.0289% (inactive) | 
O=C(O)C1(C(=O)Nc2ccc(Cl)cc2Cl)CC1 | -0.0845% (inactive) | 
CCCCCCCCCCO[C@@H]1O[C@H](CO)[C@@H](O)[C@H](O)[C@H]1O | 0.0095% (inactive) | 
O=C(O)c1ccc(S(=O)(=O)O)cc1C(=O)O | -0.0248% (inactive) | 
CC(COCCO)OCCO (stereo not given) | 0.104% (inactive) | 
